39 molecules from PubChem BioAssay (NCATS) can be followed below.

Each structure is given as a SMILES string. Records with an inconclusive call do not appear. A call without a number means that no potency is given here. The source made the active and inactive calls. The call rests on the fitted dose curve. Numbered stars: 1 amine (or outer) side, 2 acyl side, 3 side chain; on linkers, the order of the positions; unused ones are H or OH. Square brackets hold non-standard residues; d marks the D form. Side chains are listed from the residue outwards. Peptide text beside a SMILES is read from it. * marks the point of attachment. Ethylenediamine = C(CN[*:2])N[*:1]; Hyp = O=C(O)[C@@H]1C[C@@H](O)CN1; Phg = N[C@H](C(=O)O)c1ccccc1; CO = O=C([*:1])[*:2]; Bn = c1ccc(C*)cc1

A short description of the first test: Primary qHTS for Vero E6 cytotoxicity: counterscreen for inhibitors of SARS-S pseudo-typed particle cell entry (AID 1479150). The following applies: cell viability; series mostly up to 57.1 µM.
`O=C(N[C@H]1CCS[C@H]2CCC[C@@H](C(=O)O)N2C1=O)[C@@H](S)Cc1ccccc1`: the Potency entry was “inactive”. As for `Nc1nc2c(c(=O)[nH]1)N(C=O)C(CNc1ccc(C(=O)N[C@@H](CCC(=O)O)C(=O)O)cc1)CN2` (some centres not stated), the activity change, negative = cytotoxicity is 2.47% [at 0.573 µM] (inactive). As to `COCC1=C(C(=O)OC(C)OC(=O)OC(C)C)N2C(=O)[C@@H](NC(=O)/C(=N/OC)c3csc(N)n3)[C@H]2SC1` (some centres not stated), the Potency entry is “inactive”.

A further test is described as follows: Cytotoxicity counterscreen for inhibitors of SARS-CoV-2 cell entry (AID 1645845). Further: nearly all actives have a fitted effect of over 50% in size. Particulars: cell viability (SARS-CoV-2 entry assay cells); series mostly up to 57.1 µM. In a few lines: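 Counterscreen run in the same HEK293-ACE2 line as the pseudotyped-particle entry assay, without particles. Viability after 48 h at 37 C was read as ATP luminescence, scaled between cell-containing and cell-free wells.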
Regarding `C[C@H](NCCc1ccc(O)cc1)[C@H](O)c1ccc(O)cc1`, the Potency entry was “inactive”. Consider `CCOC(=O)[C@H](C)C[C@@H](Cc1ccc(-c2ccccc2)cc1)NC(=O)CCC(=O)O`, for which the Potency entry is “inactive”. Take `C[N+]1(C)C2CC[C@H]1CC(OC(=O)C(O)c1ccccc1)C2` (some centres not stated): the Potency entry was “inactive”. On the same count and under the same terms, to `CCC(=O)Oc1ccc2c(c1)CC[C@@H]1[C@H]2CC[C@]2(C)[C@@H](OC(=O)CC)CC[C@@H]12` belongs “inactive”; to `CCN1CCCC1CNC(=O)c1cc(S(=O)(=O)CC)ccc1OC` (configuration not stated), “inactive”. The same measure, in the same setting: under `CC(=O)O[C@]1(C(C)=O)CC[C@H]2[C@@H]3C[C@H](C)C4=CC(=O)C=C[C@]4(C)[C@@]3(F)[C@@H](O)C[C@@]21C` stands “inactive”; under `NCCCC[C@@H]1NC(=O)[C@@H](Cc2c[nH]c3ccccc23)NC(=O)[C@H](c2ccccc2)NC(=O)[C@@H]2C[C@@H](OC(=O)NCCN)CN2C(=O)[C@H](Cc2ccccc2)NC(=O)[C@H](Cc2ccc(OCc3ccccc3)cc2)NC1=O` (cyclo([Hyp]([CO-Ethylenediamine])[Phg][dW]KY(Bn)F)), “inactive”.

Take `CCCCOC(=O)C(=O)Nc1cccc(-c2nn[nH]n2)c1`: the Potency entry was “inactive”.

Turning to `CCCCC/C=C\C/C=C\C/C=C\CCCCC(=O)O`, the Potency entry is “inactive”. With `Cc1ncc([N+](=O)[O-])n1CCOC(=O)c1ccccc1`, the Potency result is “inactive”. Take `CCOC(=O)COc1ccc2c(=O)cc(-c3ccccc3)oc2c1`: the Potency result was “inactive”. With `NC(=O)[C@H]1O[C@@H](O)[C@H](O)[C@@H](O)[C@@H]1O`, the Potency result was “inactive”. On to `C[C@@H]1CCC[C@H](C)N1NC(=O)c1ccc(Cl)c(S(N)(=O)=O)c1`, for which the Potency result is “inactive”. Still for that read-out and setting: to `C=C[C@@H]1C[C@]1(NC(=O)[C@@H]1C[C@@H]2CN1C(=O)[C@H](C(C)(C)C)NC(=O)O[C@@H]1C[C@H]1CCCCCc1nc3ccc(OC)cc3nc1O2)C(=O)NS(=O)(=O)C1CC1` belongs “inactive”; to `C=CC[N@@+]12CC[C@]34c5ccccc5N5/C=C6\C7N(/C=C(\C53)[C@@H](C[C@@H]41)/C(=C/CO)C2)c1ccccc1[C@@]71CC[N@@+]2(CC=C)C/C(=C\CO)[C@@H]6C[C@@H]12` (some centres not stated), “inactive”; to `CC(C)CN(C[C@@H](O)[C@H](Cc1ccccc1)NC(=O)O[C@H]1CCOC1)S(=O)(=O)c1ccc(N)cc1`, “inactive”. Regarding `OC[C@H]1O[C@@H](O)[C@H](O)[C@@H](O)[C@@H]1O`, the Potency result was “inactive”. `CCCCCCCCCCCCCC(=O)OCC(COP(=O)([O-])OCC[N+](C)(C)C)OC(=O)CCCCCCCCCCCCC` (configuration not stated): the Potency entry is “inactive”. As to `C[C@H]1C[C@@H]2[C@H]([C@@H](O)C[C@@]3(C)[C@H]2CC[C@]3(O)C(=O)COC(=O)CCC(=O)O)[C@@]2(C)C=CC(=O)C=C12`, the Potency entry is “inactive”. Still for that read-out and setting: under `CC(C)(CO)C(O)C(=O)NCCCC(=O)O` (configuration not stated) stands “inactive”; under `COC(F)(F)C(Cl)Cl`, “inactive”. As for `C[N+](C)(C)CCOP(=O)([O-])OP(=O)(O)OC[C@H]1OC(n2ccc(N)nc2=O)[C@H](O)[C@@H]1O` (some centres not stated), the outcome was “inactive [at 0.702 µM]”. For `C[C@H]1O[C@]2(CS1)CN1CCC2CC1`, the Potency entry is “inactive”.

Take `CCCCc1cc2c(=O)c(C(=O)OC)c[nH]c2cc1OCc1ccccc1`: the Potency result was “inactive”. For the molecule `O=C(Cn1c(=O)sc2ccc(Cl)cc21)N1CCN(CCO)CC1`, the Potency entry is “inactive”. Take `CCCCCc1ccc(C)cc1O`: the Potency result is “inactive”. In the case of `CC1(C)S[C@@H]2[C@H](NC(=O)[C@H](N)c3ccccc3)C(=O)N2[C@H]1C(=O)OCOC(=O)[C@@H]1N2C(=O)C[C@H]2S(=O)(=O)C1(C)C`, the Potency entry is “inactive”. As for `O=[N+]([O-])c1ccc(/C=C/c2cccc(CO)n2)o1`, the Potency result is “inactive”.

In the case of `CN(C)CC(c1ccc(O)cc1)C1(O)CCCCC1` (configuration not stated), the Potency entry is “inactive”. Consider `FC(F)OC(Cl)C(F)(F)F` (configuration not stated), for which the Potency result was “inactive”. For `Cc1cc(Nc2ccccc2C(=O)O)ccc1Cl`, the Potency entry was “inactive”. Still for that read-out and setting: under `CCCCCCCCCC(=O)OCCN1CCN(CC/C=C2/c3ccccc3Sc3ccc(Cl)cc32)CC1` stands “inactive”; under `CC(=O)c1cc2cccc(OCC(O)CNC(C)C)c2o1` (configuration not stated), “inactive”. Same read-out and setting: under `CC[C@H]1OC(=O)C[C@@H](OC(C)=O)[C@H](C)[C@@H](O[C@@H]2O[C@H](C)[C@@H](O[C@H]3C[C@@](C)(O)[C@@H](OC(=O)CC(C)C)[C@H](C)O3)[C@H](N(C)C)[C@H]2O)[C@@H](CC=O)C[C@@H](C)C(=O)/C=C/C(C)=C/[C@@H]1CO[C@@H]1O[C@H](C)[C@@H](O)[C@@H](OC)[C@H]1OC` stands “inactive”. Regarding `CCC1(C)OC(=O)N(C)C1=O` (configuration not stated), the Potency result was “inactive”. On to `CC=CC1=C(C(=O)O)N2C(=O)[C@@H](NC(=O)[C@H](N)c3ccc(O)cc3)[C@H]2SC1`, for which the Potency entry was “inactive”.

Turning to `O=C(N[C@H]1CCS[C@H]2CCC[C@@H](C(=O)O)N2C1=O)[C@@H](S)Cc1ccccc1`, the Potency entry is “inactive”. On to `Nc1nc2c(c(=O)[nH]1)N(C=O)C(CNc1ccc(C(=O)N[C@@H](CCC(=O)O)C(=O)O)cc1)CN2` (some centres not stated), for which the outcome is “inactive [at 0.702 µM]”. For `COCC1=C(C(=O)OC(C)OC(=O)OC(C)C)N2C(=O)[C@@H](NC(=O)/C(=N/OC)c3csc(N)n3)[C@H]2SC1` (some centres not stated), the Potency entry was “inactive”.
